Cycloheximide cs = Cycloheximide Counterscreen for Small Molecule Inhibitors of Shiga Toxin. max response, %. 300,000 compounds, 12% hits. cell reporter, cycloheximide protein synthesis inhibition counterscreen; in the data active = max response mostly above about 13%, no sharp cut-off; inactive = mostly below about 14%; note: read at 38.3 µM for the half of the compounds with a filed dose
Sm TGR block = qHTS Assay for the Inhibitors of Schistosoma Mansoni Peroxiredoxins; Schistosoma mansoni thioredoxin glutathione reductase (TGR), Q962Y6; purified TGR, DTNB reduction, TNB absorbance 405 nm; Potency, µM (highest dose often 114 µM), most hits filed as inhibitors; 360,000 compounds, 3% hits; active = well fitted inhibition curve with a large enough effect; inconclusive = small, poorly fitted or top-dose-only effect; inactive = no such curve, though single readings can be large or run the other way; note: nearly all actives have a fitted effect of over 60% in size
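Kinetic colorimetric format: TGR-catalysed, NADPH-driven DTNB reduction monitored via TNB absorbance. Enzyme dispensed at 20 nM; compound exposure 15 min at room temperature before reaction start.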
Shiga inhibitor = A qHTS for Small Molecule Inhibitors of Shiga Toxin | AID 2315, 2010 | Vero cells, Shiga toxin protein synthesis inhibition reporter | 290,000 compounds, 9.2% hits | inhibition, % at 38.7 µM; in the data active = inhibition mostly above about 28%, no sharp cut-off; inactive = mostly below about 43%
FMDV inh = High Throughput Screening for Foot and Mouth Disease Virus Antivirals. FMDV antiviral cell-based qHTS. AID 1159524, 2015. 410,000 compounds, 1.2% hits. Potency, µM (highest dose often 57.9 µM), hits mostly inhibitors; calls by dose curve; tested in HEK293T cells; note: read-out not given here; nearly all actives have a fitted effect of over 45% in size
Hits are given with their value; i = inactive; ? = inconclusive; nt = no result shown; ! = repeats disagree. An excerpt weighted towards active compounds, which were near 12% of everything screened.

SMILES	Cycloheximide cs	Sm TGR block	Shiga inhibitor	FMDV inh
C=CCn1c(C)cc(C(=O)COC(=O)/C=C/c2cccc(OC)c2)c1C	27.3	i	i	i
Cc1cc(C(=O)CCl)c(C)n1-c1cccc(S(=O)(=O)N2CCOCC2)c1	i	3.55µM	i	25.1µM
CN(c1ccccc1)c1nc(N)c([N+](=O)[O-])c(N2CCCCCC2)n1	21	i	56	i
COc1ccc(NC(=O)Cn2cc(C(=O)c3ccccc3OC)c(=O)c3ccc(C)nc32)cc1OC	nt	i	nt	?
COc1ccccc1NC(=O)/C=C1\NC(=O)CS1	i	i	i	i
COc1ccc(NC(=O)CSc2nc(N)c3cc4c(nc3n2)CCCC4)cc1	47	i	61	i
CCC(=O)Nc1c2c(nn1-c1ccccc1)CSC2	i	50µM	i	i
CCN(CC)c1ccc(NS(=O)(=O)c2cc3[nH]c(=O)c(=O)[nH]c3cc2C)c(C)c1	nt	35µM	nt	i
O=C(Nc1ccc(-c2cn3ccccc3n2)cc1)c1ccco1	58.2	i	67.7	?
O=C1N(Cc2ccccc2Cl)c2ccccc2C1(O)c1c[nH]c2ccccc12 (stereo not given)	nt	i	nt	i
N#C/C(=C\c1cccc(Cl)c1)C(=O)c1ccccc1	i	50µM	i	i
CCc1ccc(-c2cn3c(n2)sc2cc(C(=O)NCCc4ccc(OC)cc4OC)ccc23)cc1	nt	i	nt	i
COc1ccc(NS(=O)(=O)c2ccc(Oc3cccc(C(=O)O)c3)cc2)cc1	i	i	i	i
O=C(Cn1ncc(Cl)c(Cl)c1=O)NCC1CCCCC1	30	35µM	i	28µM
Cc1cc2nc(N)sc2cc1C	41	i	49	i
Cc1ccc(/C=C/C(=O)OCC(=O)Nc2cccc(S(=O)(=O)N(C)C)c2)o1	13.6	?	i	i
Cc1c(/C=N\NC(=O)c2ccc(F)cc2)cnn1C	i	i	27	i
CNS(=O)(=O)c1cn(CC(=O)N2CCN(c3ccc(Cl)cc3)CC2)cc1S(=O)(=O)NC	nt	i	nt	i
CC(=O)Nc1ccc(C(=O)CSc2nnnn2C)cc1	i	i	i	i
Cc1cc(Cl)ccc1NC(=O)C1CCN(S(=O)(=O)c2ccc3[nH]c(=O)ccc3c2)CC1	nt	i	nt	i
CCNC(=O)COc1ccc(OCc2ccccc2)cc1	32.3	i	101.8	i
COc1ccccc1C=C1CCc2ccccc2C1=O	nt	nt	nt	i
CN(CC(=O)Nc1ccccc1Cl)C(=O)c1cccc(S(=O)(=O)N2CCN(c3ccc(F)cc3)CC2)c1	58.2	i	139.4	i
CCCCCc1c(-c2ccc(Cl)cc2)ncn1CCc1ccccc1OC	nt	nt	nt	i
COc1ccc(C)cc1NC(=O)CN(Cc1nnc(-c2ccc(Cl)cc2)o1)C1CCCC1	13	i	i	i
SMILES	Cycloheximide cs	Sm TGR block	Shiga inhibitor	FMDV inh
COc1ccccc1Nc1nc2c(s1)CCC2	36	?	68	i
CC1(C)CC(NCc2ccccc2)=CC(=S)N1	nt	nt	nt	i
Cc1ccc(Nc2nc(COC(=O)C3CC3)cs2)cc1	52	nt	75	i
CC1CCCCN1C(=O)CSc1n[nH]c(-c2ccccc2Cl)n1 (stereo not given)	nt	i	nt	i
Cc1cccc(C)c1OCC(=O)N(Cc1ccccc1F)C1CCS(=O)(=O)C1 (stereo not given)	nt	i	nt	i
Cc1ccc(-c2noc(CN(C(=O)COc3cc(C)cc(C)c3C)C(C)C)n2)cc1	nt	i	nt	i
COc1cc(C2CC(=O)c3c([nH]c(C(=O)OC4CCCCC4)c3C)C2)cc(OC)c1OC (stereo not given)	nt	i	nt	11.2µM
COc1ccc(-c2nnc3sc(-c4ccco4)nn23)cc1OC	i	i	i	i
N#CC1(NC(=O)COC(=O)c2cc(O)c3ccccc3c2O)CCCCC1	nt	22µM	nt	i
Cc1ccc(NC(=O)CSc2ncnc3ccccc23)cc1S(=O)(=O)N1CCCCC1	i	i	i	16µM
CCCNC(=O)CSc1nc2nc(C)c(Cc3ccccc3Cl)c(C)n2n1	nt	i	nt	i
CCCN(c1ccc(C(C)C)cc1)S(=O)(=O)c1ccc2c(c1)CCN2C(=O)CC	nt	i	nt	i
O=c1[nH]c(Nc2ccccc2)cc2cc(Br)ccc12	nt	nt	nt	i
Cc1ccc(-c2nc3sccn3c2Nc2ccc(C)c(C)c2)cc1	nt	i	nt	i
COc1cc(NS(=O)(=O)c2ccc(-c3cc(C)no3)cc2)cc(OC)c1	nt	i	nt	i
CSc1nnc(N2C(=O)C(O)=C(C(=O)c3ccc(C)o3)C2c2ccc(C)cc2)s1 (stereo not given)	35	?	95	i
O=c1cc(-c2ccco2)oc2ccccc12	nt	nt	nt	i
CCN(c1ccc(C)cc1C)S(=O)(=O)c1nnc(NC(=O)CC(C)C)s1	nt	i	nt	i
CN(C)c1ccc(NC(=O)c2ccc3nsnc3c2)cc1	46	i	160	i
Cc1cccc(N(C)c2nc3ccc(C)cc3n3cnnc23)c1	nt	i	nt	i
O=C(c1nc2ccc(Cl)cn2c1CN1CCC(CO)CC1)N1CCc2ccccc2C1	i	i	i	i
CCCC(=O)Nc1nnc(S(=O)(=O)N(C)Cc2ccco2)s1	i	4.5µM	i	i
CC(=O)Nc1ccc(NC(=O)C(C)OC(=O)C2(c3ccc(F)cc3)CCCC2)cc1 (stereo not given)	i	i	i	25.1µM
CC(C)CCNC(=O)CCn1c(=O)c2cccn2c2cccnc21	nt	i	nt	i
Cc1cccc(N2CCN(C(=O)C3CCN(c4nnc(-n5cccc5)s4)CC3)CC2C)c1 (stereo not given)	i	i	i	16µM
SMILES	Cycloheximide cs	Sm TGR block	Shiga inhibitor	FMDV inh
COc1ccccc1Nc1nc(Cl)c(C=O)s1	48	i	i	i
COC(=O)c1ccc(-c2ccc(C(c3c(C)[nH][nH]c3=O)c3c(C)[nH][nH]c3=O)o2)cc1	i	8.9µM	i	i
O=c1c2ccccc2nnn1CSc1ccc2c(c1)OCCO2	52	i	26	i
Cc1[nH]c2ccccc2c1/C=N\NC(=O)c1ccco1	30	i	57	i
CCCC(=O)OCC(=O)c1[nH]c(C)c(C(C)=O)c1C	35	i	i	i
CC(=O)Nc1ccccc1	nt	nt	nt	i
Cc1ccc(-n2nnnc2SCC(=O)Nc2ccc3c(c2)OCCO3)cc1C	i	i	i	i
CCc1nc(Nc2ccc3c(c2)OCCO3)c2oc3ccccc3c2n1	17	i	i	i
O=C(Oc1ccccc1)c1ccc(NC(=O)c2ccco2)cc1	53	i	100	i

Assay outcomes deposited in PubChem BioAssay by National Center for Advancing Translational Sciences (NCATS).
